PrP 5UTR inh – suppresses PrP 5' UTR mRNA reporter expression. inhibition, % (test concentration not listed). cell-based PrP 5' UTR mRNA reporter, plate reader. actives 0.35% (n = 340,000); in the data active = inhibition above about 52%
Y pestis TopoI – Y. pestis Topo-I inhibition via cleavage products; activity, % at 10 µM; actives 0.064% (n = 360,000); Y. pestis Topo-I cleavage product accumulation, plate reader; AID 504884; in the data active = activity above about 50%, passing the limit was not always enough
TcdB inh – inhibitors of Clostridioides difficile toxin B glycohydrolase. inhibition, % at 9.99 µM. actives 0.24% (n = 350,000). P18177. TcdB glycohydrolase enzymatic assay, plate reader; in the data active = inhibition above about 10%
Target sequence (P18177 whole entry, looked up): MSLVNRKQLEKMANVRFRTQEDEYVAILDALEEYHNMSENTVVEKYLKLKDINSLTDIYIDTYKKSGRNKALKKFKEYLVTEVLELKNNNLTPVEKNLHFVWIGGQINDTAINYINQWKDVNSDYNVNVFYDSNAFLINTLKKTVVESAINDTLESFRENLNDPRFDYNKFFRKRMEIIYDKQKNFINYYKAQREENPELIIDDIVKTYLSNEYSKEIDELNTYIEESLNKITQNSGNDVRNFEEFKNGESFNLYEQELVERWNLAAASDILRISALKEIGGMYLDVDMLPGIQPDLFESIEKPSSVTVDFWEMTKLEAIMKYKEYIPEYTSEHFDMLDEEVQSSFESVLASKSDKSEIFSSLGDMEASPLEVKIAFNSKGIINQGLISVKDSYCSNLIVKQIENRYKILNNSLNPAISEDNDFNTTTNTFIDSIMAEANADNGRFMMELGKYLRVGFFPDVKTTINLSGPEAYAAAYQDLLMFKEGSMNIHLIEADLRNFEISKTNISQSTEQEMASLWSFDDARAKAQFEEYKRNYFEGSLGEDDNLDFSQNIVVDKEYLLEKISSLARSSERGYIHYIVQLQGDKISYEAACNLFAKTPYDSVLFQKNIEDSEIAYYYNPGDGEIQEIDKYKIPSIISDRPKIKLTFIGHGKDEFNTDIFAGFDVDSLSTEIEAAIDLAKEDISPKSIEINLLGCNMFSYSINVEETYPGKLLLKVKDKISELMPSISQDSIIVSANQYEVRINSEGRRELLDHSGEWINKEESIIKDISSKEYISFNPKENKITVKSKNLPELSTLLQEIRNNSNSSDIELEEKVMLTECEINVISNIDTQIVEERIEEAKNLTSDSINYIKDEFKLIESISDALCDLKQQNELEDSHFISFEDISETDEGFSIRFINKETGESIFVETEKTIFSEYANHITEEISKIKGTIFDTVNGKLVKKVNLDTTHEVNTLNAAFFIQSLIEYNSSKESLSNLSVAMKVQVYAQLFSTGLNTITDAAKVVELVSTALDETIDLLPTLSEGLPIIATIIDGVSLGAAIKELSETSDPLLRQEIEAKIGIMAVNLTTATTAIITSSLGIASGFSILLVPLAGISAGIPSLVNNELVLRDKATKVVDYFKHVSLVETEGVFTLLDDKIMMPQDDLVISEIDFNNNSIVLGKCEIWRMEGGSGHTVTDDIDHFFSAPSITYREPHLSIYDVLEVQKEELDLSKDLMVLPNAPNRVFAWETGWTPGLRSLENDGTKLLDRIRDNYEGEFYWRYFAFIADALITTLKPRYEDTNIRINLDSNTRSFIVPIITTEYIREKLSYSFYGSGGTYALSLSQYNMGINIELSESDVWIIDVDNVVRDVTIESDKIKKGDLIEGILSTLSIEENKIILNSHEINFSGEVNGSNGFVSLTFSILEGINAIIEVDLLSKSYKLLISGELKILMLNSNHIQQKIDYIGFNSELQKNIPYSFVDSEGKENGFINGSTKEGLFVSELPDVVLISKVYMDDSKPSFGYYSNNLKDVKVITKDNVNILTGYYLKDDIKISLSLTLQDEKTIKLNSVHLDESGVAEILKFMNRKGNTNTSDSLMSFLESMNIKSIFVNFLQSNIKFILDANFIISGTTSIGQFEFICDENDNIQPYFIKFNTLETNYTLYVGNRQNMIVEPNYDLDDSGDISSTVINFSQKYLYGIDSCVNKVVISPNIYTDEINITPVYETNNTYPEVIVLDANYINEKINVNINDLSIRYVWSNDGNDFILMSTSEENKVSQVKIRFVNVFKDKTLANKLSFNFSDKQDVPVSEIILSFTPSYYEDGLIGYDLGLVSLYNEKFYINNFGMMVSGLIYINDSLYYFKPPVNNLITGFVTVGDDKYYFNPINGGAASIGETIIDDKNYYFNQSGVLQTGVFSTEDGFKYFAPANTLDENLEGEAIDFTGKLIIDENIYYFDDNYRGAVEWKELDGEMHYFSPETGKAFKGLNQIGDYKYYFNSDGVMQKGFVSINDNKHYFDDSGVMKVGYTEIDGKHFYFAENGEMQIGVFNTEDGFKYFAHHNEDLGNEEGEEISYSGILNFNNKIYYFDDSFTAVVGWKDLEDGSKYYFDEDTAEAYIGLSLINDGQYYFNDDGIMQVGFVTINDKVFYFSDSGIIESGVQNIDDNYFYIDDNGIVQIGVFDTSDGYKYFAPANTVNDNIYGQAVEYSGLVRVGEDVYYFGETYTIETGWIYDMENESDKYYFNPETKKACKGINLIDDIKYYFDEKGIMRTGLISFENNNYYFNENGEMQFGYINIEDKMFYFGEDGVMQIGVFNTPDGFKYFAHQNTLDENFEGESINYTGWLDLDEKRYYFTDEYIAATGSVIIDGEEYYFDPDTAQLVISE
BioA inh – BioA (M. tuberculosis) enzyme inhibition; purified M. tuberculosis BioA enzyme, plate reader; AID 602481; actives 0.096% (n = 360,000); inhibition, % at 9.99 µM; in the data active = inhibition above about 40%
PrP UTR cherry – prion 5' UTR mRNA inhibition, cherry-pick retest; shares compounds with PrP 5UTR inh; cell-based prion protein 5' UTR reporter, plate reader; inhibition, % at 2.5 µM; actives 48% (n = 1,100); in the data active = inhibition above about 54%
Hits are given with their value; – = inactive; · = not tested or not shown. This is a sample that favours compounds with a hit; in the whole collection about 0.53% have one here.

SMILES	PrP 5UTR inh	Y pestis TopoI	TcdB inh	BioA inh	PrP UTR cherry
COc1ccc(NC(=O)COC(=O)Cc2c[nH]c3ccccc23)cc1OC	68	–	–	·	–
COc1ccc(CCNc2ccc(C(=O)O)cc2[N+](=O)[O-])cc1OC	62	–	–	–	–
Cc1cc(=O)oc2cc(OCC(=O)NCCN3CCOCC3)ccc12	–	–	–	·	·
COc1ccccc1-c1cn(CC[C@@H]2CC[C@H](NC(=O)C3CC3)[C@H](CO)O2)nn1	·	·	–	–	·
CNC[C@@H]1OCCCC[C@H](C)Oc2ccc(NS(C)(=O)=O)cc2C(=O)N([C@H](C)CO)C[C@@H]1C	·	·	–	–	·
CCC1(O)C(=O)OCc2c1cc1n(c2=O)Cc2cc3c(N)cccc3nc2-1 (configuration not stated)	53	–	–	·	90
CCC(=O)N(C)C[C@H]1Oc2cc(-c3ccc(OC)cc3)ccc2S(=O)(=O)N([C@@H](C)CO)C[C@H]1C	·	·	–	–	·
COCCn1c(C)cc(C(=O)COC(=O)c2ccccc2Br)c1C	73	–	–	–	71
CN1C(=O)c2cc(NC(=O)c3cccc(F)c3)ccc2OC[C@H]2O[C@@H](CC(=O)NCC3CCCCC3)CC[C@@H]21	·	·	–	–	·
O=C(C[C@H]1CC[C@H]2[C@@H](COC[C@H](O)CN2C(=O)Nc2ccc(Cl)c(Cl)c2)O1)NCc1ccccc1	·	·	–	–	·
COc1ccc(-n2c(Cc3cc(=O)[nH]c(=O)[nH]3)nnc2SCC(=O)Nc2ccccc2)cc1	57	–	–	–	–
Cc1ccnc2c1ccc1cccnc12	–	–	–	–	·
Cc1ccc(-n2nnc(-c3nccs3)n2)cc1	77	–	–	–	62
O=C(NCC1CC1)[C@@H]1[C@@H](CO)[C@@H]2Cn3c(ccc(-c4cccc(F)c4)c3=O)[C@@H]2N1CC1CC1	·	·	–	–	·
CC(=O)Nc1ccc2c(c1)C(=O)N(C)[C@H]1CC[C@H](CC(=O)NCC3CC3)O[C@H]1CO2	·	·	–	–	·
Cc1cc(C(=O)COC(=O)c2ccccc2O)c(C)n1Cc1cccs1	91	–	·	–	80
O=C(Nc1ccc2c(c1)[C@H]1C[C@H](CC(=O)N3CCc4ccccc4C3)O[C@H](CO)[C@H]1O2)C1CCOCC1	·	·	–	–	·
C[C@@H]1CCCCO[C@H](CN(C)S(=O)(=O)c2ccc(F)cc2)[C@@H](C)CN([C@@H](C)CO)C(=O)c2cc(NC(=O)Nc3cccc4ccccc34)ccc2O1	·	·	–	–	·
CCn1c(C)cc(C(=O)COC(=O)c2ccccc2[N+](=O)[O-])c1C	94	–	·	–	97
COCC(=O)N(C)C[C@@H]1Oc2ncc(-c3ccccc3OC)cc2C(=O)N([C@@H](C)CO)C[C@H]1C	·	·	–	–	·
COc1ccc(C(C)=O)cc1CSc1nnc(-c2ccncc2)o1	–	–	–	–	·
Cc1cc(C(=O)COC(=O)c2cccnc2Cl)c(C)n1CC1CCCO1 (configuration not stated)	59	–	–	·	–
Cc1nn(-c2ccccc2)c(Cl)c1C(=O)NCCCCNC(=O)c1c(C)nn(-c2ccccc2)c1Cl	74	–	·	–	–
COC(=O)C1=CO[C@@H](OC2OC(CO)C(O)C(O)C2O)[C@@H]2[C@@H](C)[C@@H](O)C[C@H]12 (some centres not stated)	–	–	–	–	·
COc1ccc(N2CCN(C(=O)Cc3cccs3)CC2)cc1	–	–	–	–	·
SMILES	PrP 5UTR inh	Y pestis TopoI	TcdB inh	BioA inh	PrP UTR cherry
COc1cc(/C=N/O)ccc1OCc1ccc(C(=O)O)cc1	88	–	·	–	91
CC(=O)Oc1ccc2nc(/C=C/c3ccc(C=O)cc3)oc(=O)c2c1	–	–	–	–	·
COc1cc2c(c(OC)c1OC)-c1ccc(O)c(=O)cc1[C@@H](NC(C)=O)CC2	–	–	–	–	·
Cc1cc(C(=O)COc2ccccc2C(N)=O)c(C)n1CC1CCCO1 (configuration not stated)	–	–	–	–	·
COc1cc(-c2nc3ccccn3c2N)ccc1O	–	–	–	–	·
Cc1noc(C)c1S(=O)(=O)N(C)C[C@@H]1OCCCC[C@H](C)Oc2ccc(NS(C)(=O)=O)cc2C(=O)N([C@@H](C)CO)C[C@H]1C	·	·	–	–	·
CC1CCCN(c2ccc([N+](=O)[O-])cc2C(=O)c2ccccc2)C1 (configuration not stated)	61	–	–	·	80
O=C(c1ccccc1)c1cc([N+](=O)[O-])ccc1N1CCOCC1	–	–	·	–	·
